Read-out in test [1]: TIMP metallopeptidase inhibitor 1 (TIMP1), TIMP1 (gene 7076)
The test is described as follows: BSK_hDFCGF_TIMP1: BioMAP Diversity Plus: hDFCGF Assay for TIMP metallopeptidase inhibitor 1 (TIMP1) Biomarker Activity (AID 2283062). The conditions noted are these: primary human foreskin fibroblasts; actives raise or lower the signal. In outline:
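Fibroblasts from human foreskin are treated with test chemical and harvested at 24 h. TIMP-1 is quantified by ELISA, and gain or loss of signal is scored against DMSO.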

Read-out in test [2]: Matrix Metallopeptidase 1 (MMP1), MMP1 (gene 4312)
The test is described as follows: BSK_hDFCGF_MMP1: BioMAP Diversity Plus: hDFCGF Assay for Matrix Metallopeptidase 1 (MMP1) Biomarker Activity (AID 2283064). As to conditions: primary human foreskin fibroblasts; actives raise or lower the signal. In outline:
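ELISA read-out of MMP1 from human foreskin fibroblasts (primary skin cells), 24 h post-dose. Gain or loss of signal was fitted bidirectionally versus DMSO negative control; cytotoxicity was checked by SRB in parallel cultures.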

Read-out in test [3]: Vascular cell adhesion molecule 1 (VCAM1), VCAM1 (gene 7412)
Nature of the test: BSK_hDFCGF_VCAM1: BioMAP Diversity Plus: hDFCGF Assay for Vascular cell adhesion molecule 1 (VCAM1) Biomarker Activity (AID 2283065).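 On AC50: VCAM-1 protein level quantified by ELISA after 24 h chemical exposure.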 As to conditions: primary human foreskin fibroblasts; actives raise or lower the signal. In outline:
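Cells are dosed, cultured for 24 h, then VCAM-1 is quantified by ELISA; signal increases and decreases are both fitted relative to DMSO.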

Read-out in test [4]: Plasminogen activator inhibitor-1 (PAI1), SERPINE1 (gene 5054)
Nature of the test: BSK_hDFCGF_PAI1: BioMAP Diversity Plus: hDFCGF Assay for Plasminogen activator inhibitor-1 (PAI1) Biomarker Activity (AID 2283066). The conditions noted are these: primary human foreskin fibroblasts; actives raise or lower the signal. In outline: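 ELISA readout of PAI-1 from primary human skin fibroblast cultures, 24 h after compound addition. Gain or loss of signal was fitted bidirectionally against DMSO baseline.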

Read-out in test [5]: Intercellular Adhesion Molecule 1 (ICAM1), ICAM1 (gene 3383)
The test is described as follows: BSK_KF3CT_ICAM1: BioMAP Diversity Plus: KF3CT Assay for Intercellular Adhesion Molecule 1 (ICAM1) Biomarker Activity (AID 2283067). As to conditions: primary human keratinocytes with fibroblasts; actives raise or lower the signal. In outline: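 Dose the keratinocyte/fibroblast co-culture, wait 24 h, measure ICAM-1 by ELISA, then fit increases or decreases against DMSO. Cytotoxicity is checked in parallel cultures by SRB total-protein staining.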

Read-out in test [6]: Interferon-gamma inducible Protein 10 (IP10), CXCL10 (gene 3627)
Nature of the test: BSK_KF3CT_IP10: BioMAP Diversity Plus: KF3CT Assay for Interferon-gamma inducible Protein 10 (IP10) Biomarker Activity (AID 2283068). As to conditions: primary human keratinocytes with fibroblasts; actives raise or lower the signal. In outline:
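Human keratinocyte plus foreskin fibroblast primary co-culture exposed to test chemical for 24 h; IP-10 measured by ELISA. Concentration-response fitted bidirectionally against DMSO control as baseline.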

Read-out in test [7]: Interleukin-1 alpha (IL1a), IL1A (gene 3552)
Nature of the test: BSK_KF3CT_IL1a: BioMAP Diversity Plus: KF3CT Assay for Interleukin-1 alpha (IL1a) Biomarker Activity (AID 2283070). As to conditions: primary human keratinocytes with fibroblasts; actives raise or lower the signal. In outline: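 Primary skin co-culture (keratinocytes, foreskin fibroblasts), 24 h exposure; ELISA for IL-1a; bidirectional curve fit vs DMSO.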

Read-out in test [8]: TIMP metallopeptidase inhibitor 2 (TIMP2), TIMP2 (gene 7077)
Nature of the test: BSK_KF3CT_TIMP2: BioMAP Diversity Plus: KF3CT Assay for TIMP metallopeptidase inhibitor 2 (TIMP2) Biomarker Activity (AID 2283071). As to conditions: primary human keratinocytes with fibroblasts; actives raise or lower the signal. In outline:
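ELISA readout of TIMP-2 in keratinocyte plus foreskin fibroblast co-cultures (human skin primary cells), 24 h post-dose. Gain or loss of signal fitted relative to DMSO.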

Read-out in test [9]: Transforming growth factor beta 1 (TGFb1), TGFB1 (gene 7040)
Nature of the test: BSK_KF3CT_TGFb1: BioMAP Diversity Plus: KF3CT Assay for Transforming growth factor beta 1 (TGFb1) Biomarker Activity (AID 2283072). The conditions noted are these: primary human keratinocytes with fibroblasts; actives raise or lower the signal. In outline:
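Read-out: ELISA for TGF-b1 in keratinocyte/foreskin fibroblast human skin co-culture, 24 h after dosing; bidirectional curve fit vs DMSO baseline; gain or loss of signal scored.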

Read-out in test [10]: C-C motif chemokine 2 (Homo sapiens) (UniProt P13500)
The test is described as follows: BSK_KF3CT_MCP1: BioMAP Diversity Plus: KF3CT Assay for Monocyte Chemoattractant Protein 1 (MCP1/CCL2) Biomarker Activity (AID 2283073). The conditions noted are these: primary human keratinocytes with fibroblasts; actives raise or lower the signal. In outline:
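Keratinocytes and foreskin fibroblasts were co-cultured, dosed with chemical, and sampled 24 h later. MCP-1 was quantified by ELISA, and the endpoint was analyzed with bidirectional fitting using DMSO as negative control.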

Read-out in test [11]: Matrix Metallopeptidase 9 (MMP9), MMP9 (gene 4318)
The test is described as follows: BSK_KF3CT_MMP9: BioMAP Diversity Plus: KF3CT Assay for Matrix Metallopeptidase 9 (MMP9) Biomarker Activity (AID 2283074).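 On AC50: MMP9 protein level quantified by ELISA in the co-culture.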 As to conditions: primary human keratinocytes with fibroblasts; actives raise or lower the signal. In outline: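 ELISA read-out of MMP-9 at 24 h post-dosing in a co-culture of human skin keratinocytes and foreskin fibroblasts. Gain or loss of signal was fitted in both directions against DMSO.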

Read-out in test [12]: urokinase plasminogen activator (uPA), PLAU (gene 5328)
The test is described as follows: BSK_KF3CT_uPA: BioMAP Diversity Plus: KF3CT Assay for urokinase plasminogen activator (uPA) Biomarker Activity (AID 2283075). As to conditions: primary human keratinocytes with fibroblasts; actives raise or lower the signal. In outline:
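Skin co-culture (keratinocytes + foreskin fibroblasts), human primary; 24 h post-dose; uPA by ELISA; gain/loss fit vs DMSO baseline.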

Read-out in test [13]: E-selectin (Homo sapiens) (UniProt P16581)
Nature of the test: BSK_LPS_Eselectin: BioMAP Diversity Plus: LPS Assay for Eselectin Biomarker Activity (AID 2283077). The conditions noted are these: primary human HUVEC with PBMC; actives raise or lower the signal. In outline:
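Signal of E-selectin, detected by ELISA, served as the endpoint; cells were umbilical vein endothelium with PBMC, read 24 h after treatment. DMSO defined baseline, and both increases and decreases were fitted.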

Read-out in test [14]: Interleukin-8 (IL8), CXCL8 (gene 3576)
Nature of the test: BSK_LPS_IL8: BioMAP Diversity Plus: LPS Assay for Interleukin-8 (IL8) Biomarker Activity (AID 2283078). As to conditions: primary human HUVEC with PBMC; actives raise or lower the signal. In outline: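 Endothelial cells and PBMC from human donors are co-cultured, treated with chemicals and LPS, then assayed for IL-8 by ELISA after 24 h. Parallel SRB staining (0.1% SRB after 10% TCA fixation, 560 nm) flags cytotoxicity.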

The nature of test [15]: BSK_LPS_SRB: Viability Assessment in the BioMAP Diversity Plus: LPS Assay (AID 2283079).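 Further: total protein by sulforhodamine B absorbance as a cytotoxicity measure; measured one day after compound addition.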 The conditions noted are these: primary human HUVEC with PBMC. In outline:
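Overt cytotoxicity was gauged by sulforhodamine B total-protein staining in a primary human vascular endothelial and mononuclear cell co-culture 24 h post-dosing. Activity was fitted in both directions relative to DMSO.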

Read-out in test [16]: Interleukin-1 alpha (IL1a), IL1A (gene 3552)
The test is described as follows: BSK_LPS_IL1a: BioMAP Diversity Plus: LPS Assay for Interleukin-1 alpha (IL1a) Biomarker Activity (AID 2283080). As to conditions: primary human HUVEC with PBMC; actives raise or lower the signal. In outline:
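Measured: IL-1 alpha via ELISA at 24 h in LPS-activated human umbilical vein endothelium–PBMC co-culture. Baseline: DMSO, bidirectional fitting.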

Test [17] is described as follows: BSK_KF3CT_SRB: Viability Assessment in the BioMAP Diversity Plus: KF3CT Assay (AID 2283069). The conditions noted are these: primary human keratinocytes with fibroblasts. In outline:
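SRB read-out at 560 nm (0.1% stain, TCA-fixed cells) gauges overt cytotoxicity in a human skin keratinocyte–fibroblast co-culture 24 h post-dosing. Signal change was fitted bidirectionally relative to DMSO control.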

Read-out in test [18]: Monocyte Chemoattractant Protein-1 (MCP1), CCL2 (gene 6347)
The test is described as follows: BSK_LPS_MCP1: BioMAP Diversity Plus: LPS Assay for Monocyte Chemoattractant Protein-1 (MCP1) Biomarker Activity (AID 2283081). The conditions noted are these: primary human HUVEC with PBMC; actives raise or lower the signal. In outline:
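LPS-stimulated HUVEC/PBMC co-culture; chemical, 24 h; MCP-1 by ELISA; bidirectional fit vs DMSO; cytotoxicity via SRB (0.1% stain, 10% TCA fix, 560 nm) in parallel wells.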

For four compounds, AC50 and outcome results are on record in PubChem BioAssay (EPA / NIEHS).

Values joined by “and” are separate entries in the source; they are usually repeats but may differ in a detail not shown here. Identical values can stand only once. Active and inactive are the calls of the source. How the source made its calls: active means hit-call score of the fitted dose curve at least 0.9, where 1 is the maximum; inactive means score below 0.9.

Broadly, the AC50 is the concentration giving half of the maximal activity seen.

E-selectin (Homo sapiens), sequence (P16581 whole entry, looked up): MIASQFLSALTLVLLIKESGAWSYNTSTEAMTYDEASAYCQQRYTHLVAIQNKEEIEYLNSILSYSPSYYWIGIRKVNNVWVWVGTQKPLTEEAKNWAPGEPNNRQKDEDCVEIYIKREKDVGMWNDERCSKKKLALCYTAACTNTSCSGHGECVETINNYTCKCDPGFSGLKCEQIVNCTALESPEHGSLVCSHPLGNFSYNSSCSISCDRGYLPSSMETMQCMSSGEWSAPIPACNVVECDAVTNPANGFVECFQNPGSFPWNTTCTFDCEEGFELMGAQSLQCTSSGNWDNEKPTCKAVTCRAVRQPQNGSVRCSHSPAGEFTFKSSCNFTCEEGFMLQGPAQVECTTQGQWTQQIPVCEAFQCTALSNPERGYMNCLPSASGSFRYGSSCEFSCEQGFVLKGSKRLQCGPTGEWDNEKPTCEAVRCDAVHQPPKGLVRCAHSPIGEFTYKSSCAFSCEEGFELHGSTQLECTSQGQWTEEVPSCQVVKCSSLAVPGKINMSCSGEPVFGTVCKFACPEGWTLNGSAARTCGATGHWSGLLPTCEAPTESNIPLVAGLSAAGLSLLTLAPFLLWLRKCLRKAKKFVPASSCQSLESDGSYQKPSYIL

As for `NS(=O)(=O)C(F)(F)C(F)(F)C(F)(F)C(F)(F)C(F)(F)C(F)(F)C(F)(F)C(F)(F)F`, the AC50 in test [1] was 34.4 µM (active) and 53.2 µM (active) and 54.7 µM (active); in [2], 30.7 µM (active) and 15.3 µM (active) and 17.5 µM (active); in test [3], 17.3 µM (active) and 9.88 µM (active) and 7.69 µM (active); in test [4], 27.7 µM (active) and 15.4 µM (active) and 21.1 µM (active); in test [5], 32 µM (active) and 43.5 µM (active) and 54 µM (active); in [6] it was 13 µM (active) and 32.4 µM (active) and 37.3 µM (active). In addition, the AC50 is 29.4 µM (active) and 43.8 µM (active) and 44.6 µM (active) in [7]; 26 µM (active) and 40.7 µM (active) and 44.4 µM (active) in test [8]; 9.43 µM (active) in [9]; 33.4 µM (active) and 48.9 µM (active) and 52.2 µM (active) in [10]; 12.2 µM (active) and 19.9 µM (active) and 20.4 µM (active) in [11]; 13.5 µM (active) and 20.9 µM (active) and 21.5 µM (active) in [12]. Besides, the AC50 in test [13] is 29.7 µM (active) and 54.3 µM (active) and 58.5 µM (active); in [14], 30.1 µM (active) and 45.6 µM (active) and 49.8 µM (active); in test [15], 28.9 µM (active) and 44.6 µM (active) and 44.3 µM (active); in test [16] it was 32.1 µM (active) and 48.7 µM (active) and 52.2 µM (active).
`C=CC(=O)NCNC(=O)C=C`: the result in test [1], in test [2], in test [3], in test [4], in test [5] and in test [6] was inactive. Further, the result in test [17], in test [7], in [8], in test [9], in [10] and in [11] was inactive. Further, the result in test [12], in test [13], in [14], in [15], in [16] and in [18] was inactive.
Take `ClC1=C(Cl)[C@]2(Cl)[C@@H]3[C@H]4C[C@H]([C@@H]5O[C@H]45)[C@@H]3[C@@]1(Cl)C2(Cl)Cl`: the outcome in test [1], in test [2], in test [3], in test [5], in test [6] and in test [7] was inactive. Also, the outcome in [8], in test [9], in test [10], in test [11], in test [12] and in test [13] was inactive. Also, the outcome in test [14] and in test [16] was inactive. Also, the AC50 in [15] was 7.24 µM (active).
`CC1=C2C[C@H]3[C@@H](CC=C4C[C@@H](O)CC[C@@]43C)[C@@H]2CC[C@]12O[C@@H]1C[C@H](C)CN[C@H]1[C@H]2C`: the outcome in test [1], in test [2], in test [3], in test [4], in [5] and in test [6] was inactive. Besides, the result in [7], in test [8], in [9], in [10], in test [11] and in test [12] was inactive. In addition, the result in [13], in [14], in test [15], in [16] and in test [18] was inactive.
